High-throughput results from PubChem.
Sampled rows, rich in hits. Any-hit rate of the full collection: about 12%.
WT yeast gro inh = growth inhibition of WT yeast, mitochondrial fusion screen; mitochondrial fusion phenotypic screen, WT strain; inhibition, % at 10 µM; 190,000 compounds, 2.1% hits; in the data active means inhibition above about 58%; tested in S. cerevisiae
ROMK mod = human ROMK K+ channel modulation, primary screen; P48048; Tet-inducible ROMK, thallium flux fluorescence; actives lie on both sides; B-score at 10 µM; 130,000 compounds, 2% hits; AID 1918;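 active means signal ratio slope over the read window, or its plate-corrected B-score, at least 3 SD from the plate mean, either direction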;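 further: B-score of the F/F0 ratio slope over 7 to 12 s after thallium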
L major viab = Leishmania major promastigote growth inhibition | Leishmania major promastigotes, resazurin fluorescence viability | inhibition, % at 10 µM | 200,000 compounds, 9% hits; in the data active means inhibition above about 50%;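 further: promastigotes grown with compound for 44 hours at 28 °C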
Cl transport mod = modulators of human KCC2 chloride dependent transport; Q9H2X9; KCC2 cells, thallium flux FluoZin-2 fluorescence; B-score of Tl+ flux slope (higher = more flux/activation; lower = inhibition) at 10 µM; 190,000 compounds, 2.2% hits;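 active means thallium flux slope and its plate-corrected score both differing from the plate sample mean at a set confidence after two filtering rounds, in either direction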;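 further: slope of fluorescence scaled to starting intensity during 10 to 20 s after thallium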
Target sequence (Q9H2X9 whole entry, looked up): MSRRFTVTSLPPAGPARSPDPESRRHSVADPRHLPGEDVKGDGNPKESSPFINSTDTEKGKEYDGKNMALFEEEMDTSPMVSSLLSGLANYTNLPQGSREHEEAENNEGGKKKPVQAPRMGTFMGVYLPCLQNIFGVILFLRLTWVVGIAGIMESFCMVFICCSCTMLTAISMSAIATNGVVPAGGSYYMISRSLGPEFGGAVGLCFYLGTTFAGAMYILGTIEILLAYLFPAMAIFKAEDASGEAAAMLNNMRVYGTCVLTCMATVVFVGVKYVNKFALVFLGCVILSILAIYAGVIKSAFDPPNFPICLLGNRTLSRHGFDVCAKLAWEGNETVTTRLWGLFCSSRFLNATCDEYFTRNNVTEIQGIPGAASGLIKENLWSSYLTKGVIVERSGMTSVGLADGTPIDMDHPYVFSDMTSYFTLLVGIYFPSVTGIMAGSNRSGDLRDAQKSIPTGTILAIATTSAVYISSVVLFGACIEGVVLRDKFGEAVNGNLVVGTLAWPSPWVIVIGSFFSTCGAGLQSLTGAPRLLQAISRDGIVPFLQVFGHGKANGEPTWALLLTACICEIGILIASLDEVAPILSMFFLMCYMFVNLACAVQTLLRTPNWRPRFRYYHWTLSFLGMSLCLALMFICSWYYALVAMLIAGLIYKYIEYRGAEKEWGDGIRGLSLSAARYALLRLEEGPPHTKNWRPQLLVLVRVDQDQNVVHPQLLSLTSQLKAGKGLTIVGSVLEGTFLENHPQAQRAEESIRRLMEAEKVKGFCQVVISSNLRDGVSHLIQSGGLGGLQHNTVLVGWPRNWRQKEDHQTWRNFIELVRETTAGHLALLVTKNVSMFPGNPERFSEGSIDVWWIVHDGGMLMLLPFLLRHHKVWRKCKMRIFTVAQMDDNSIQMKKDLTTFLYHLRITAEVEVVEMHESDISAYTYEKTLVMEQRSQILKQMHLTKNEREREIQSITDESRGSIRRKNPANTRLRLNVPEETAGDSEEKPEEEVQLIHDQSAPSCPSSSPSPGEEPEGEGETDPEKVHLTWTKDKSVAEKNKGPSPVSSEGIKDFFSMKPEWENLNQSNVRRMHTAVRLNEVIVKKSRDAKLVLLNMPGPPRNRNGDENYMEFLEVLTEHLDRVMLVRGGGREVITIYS
Calpain2 inh = calpain II (pig) inhibition. inhibition, % at 16 µM. AID 1236. 220,000 compounds, 0.37% hits. purified calpain II, fluorogenic peptide substrate, 30 min;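 active means inhibition above about 50%, limit read from the data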
ROMK hit retest = confirmation of human ROMK potassium channel modulators | shares compounds with ROMK mod | ROMK thallium flux, fluorescence ratio; active compounds read low | normalized thallium flux (F/F0 slope) at 10 µM | 3,000 compounds, 54% hits;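 active means Flux at 10 µM at least 3 SD below or above vehicle control mean in one or both replicates; inconclusive means no clear call, values can overlap the other calls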
Each line names hits and unclear results; the compound was inactive in the other large screens (follow-up assays come after a bar, where shown).

CCC[N+](CC#Cc1ccccc1)(CCC)CC(=O)c1ccc(Cl)cc1	ROMK mod -2.97, L major viab 100.0 | ROMK hit retest 0.0625
COc1ccccc1N(CC(=O)N(CC(C)C)CC(C)C)S(=O)(=O)c1cccs1	ROMK mod -4.1 | ROMK hit retest 0.067
O=C(NC1CCCCCC1)C1CCCN(S(=O)(=O)c2cccs2)C1 (centres undefined)	none (no result: ROMK mod) | ROMK hit retest inconclusive
CCN1C(=O)/C(=C/C=C2\N(CC)c3cc(S(=O)(=O)N(C)C)ccc3N2c2ccccc2)SC1=S	none (no result: WT yeast gro inh, ROMK mod, L major viab)
COc1ccc(C(C)C)cc1S(=O)(=O)n1cnc(C)c1	none (no result: Cl transport mod)
Cc1ccc(S(=O)(=O)Nc2ccc(SC(F)F)cc2)c(C)c1	none
COc1ccccc1C(=O)N=c1sc2c(C)ccc(OC)c2n1C	none (no result: WT yeast gro inh, ROMK mod, L major viab)
O=c1oc2ccccc2nc1/C=C(\O)c1ccc(Br)cc1	none (no result: WT yeast gro inh, L major viab)
C=CCOC(=O)C(C#N)c1nc2ccccc2nc1N1CCN(Cc2ccc3c(c2)OCO3)CC1 (centres undefined)	ROMK mod -3.18, L major viab 57.8 | ROMK hit retest 0.063
O=C(CCn1c2c(c3ccccc31)CCCC2)NNC(=O)c1ccc([N+](=O)[O-])cc1	none (no result: ROMK mod) | ROMK hit retest 0.048
Cn1c(N)c(C(=O)c2ccc(F)cc2F)c(=O)n(C)c1=O	none (no result: ROMK mod)
Cc1cccc(N=Cc2cc(Br)cc(Cl)c2O)c1	ROMK mod 4.06 | ROMK hit retest 0.115
CC(C)(C)OC(=O)C(Cc1ccc(OC(C)(C)C)cc1)NC(=O)CNC(=O)OCc1ccccc1 (centres undefined)	ROMK mod -2.2 | ROMK hit retest 0.058
CCOc1cccc(NC(=O)/C(C#N)=C/c2cccnc2)c1	none (no result: WT yeast gro inh, ROMK mod, L major viab) | ROMK hit retest 0.035
COc1cc(C2Oc3ccccc3C=C2[N+](=O)[O-])cc(OC)c1OC (centres undefined)	ROMK mod -7 (no result: WT yeast gro inh, L major viab) | ROMK hit retest 0.033
Nc1nc2ccccc2n1C(=O)c1ccccc1	ROMK mod 2.1 | ROMK hit retest inactive
N#C/C(=C\c1cccc([N+](=O)[O-])c1)c1ccccn1	ROMK mod -3.6 | ROMK hit retest 0.046
Cc1cccc[n+]1CC(=O)Nc1cccc([N+](=O)[O-])c1	none
Cc1ccc(Nc2cnn(C34CC5CC(CC(CC(=O)O)(C5)C3)C4)c(=O)c2Cl)c(Cl)c1	none
CCCc1[nH]nc2c1C(c1ccoc1)C(C#N)=C(N)O2 (centres undefined)	ROMK mod -3.7 | ROMK hit retest 0.052
Cc1ccnc(SCCn2c(N3CCOCC3)nc3c2c(=O)n(C)c(=O)n3C)n1	none (no result: WT yeast gro inh, Calpain2 inh)
C=CCN1CC2(c3ccccc3)CN(CC=C)CC(c3ccccc3)(C1)C2=O	none
N#CC1=C(N)C(C#N)(C#N)[C@H](c2c(F)cccc2F)[C@H]2CC3(CC=C12)OCCO3	ROMK mod -3.6 | ROMK hit retest 0.053
Cc1ccc(NC(=O)COC(=O)c2ccc([N+](=O)[O-])o2)cc1S(=O)(=O)N1CCCCC1	none
O=C(Nc1ccc(O)cc1)c1ccc(C(=O)c2ccccc2)o1	none (no result: ROMK mod)
Cn1c(C(=O)OCC(=O)NCCc2ccccc2)cc2sccc21	none (no result: ROMK mod)
O=C(CN1CCOCC1)N1CCCc2ccccc21	none
COc1cccc(CNC(=O)C2CCN(Cc3cnn(-c4ccccc4)c3-n3cccc3)CC2)c1	ROMK mod -3.5 | ROMK hit retest 0.055
Cc1cc(C)[n+](C)n1CC(O)Cn1c2ccccc2c2ccccc21 (centres undefined)	none
C/C(=N\NC(=O)CNC(=O)C1COc2ccccc2O1)c1ccc(Cl)cc1 (centres undefined)	none (no result: WT yeast gro inh, ROMK mod, L major viab)
C=CCN(c1ccc(C(=O)Nc2cccc([N+](=O)[O-])c2)cc1)S(C)(=O)=O	none (no result: ROMK mod)
Cc1cc(=O)[nH]c(=O)n1Cc1ccccc1	none
CC1(C)CC(CCN)(Cc2ccccc2Cl)CCO1 (centres undefined)	none (no result: WT yeast gro inh, ROMK mod, L major viab)
CCN(CC)CCCNC(=S)N(Cc1cccs1)Cc1cc2cc3c(cc2[nH]c1=O)OCCO3	ROMK mod -11.5 | ROMK hit retest 0.0546
O=C(COC(=O)CNC(=O)c1ccc(Cl)cc1)Nc1ccc(Cl)cc1C(F)(F)F	none (no result: ROMK mod)
COC(=O)CSc1[nH]c2ccccc2c1[N+](=O)[O-]	none (no result: WT yeast gro inh, ROMK mod, L major viab)
COC(=O)C1=C(C)NC2=C(C(=O)CC(C)(C)C2)C1c1ccccn1 (centres undefined)	none
O=C(Nc1cccc(-c2cn3cccnc3n2)c1)c1ccc2c(c1)OCO2	L major viab 98 (no result: WT yeast gro inh, ROMK mod) | ROMK hit retest inactive
COC(=O)[C@@]1(Cc2ccc(F)cc2)[C@H]2c3cc(C(=O)N(C)C)n(Cc4ccccc4)c3C[C@H]2CN1C(=O)c1ccccc1	none
CCOC(=O)COc1cccc2c(=O)n(CC(=O)NCc3ccccc3)ccc12	ROMK mod 4.7 (no result: WT yeast gro inh, L major viab) | ROMK hit retest inactive
CCOC(=O)c1ccccc1NC(=O)Cn1c(-c2nonc2N)nc2ccccc21	ROMK mod 4.43 | ROMK hit retest inactive
COc1cc(/C=N\n2cnnc2)ccc1OCC(=O)Nc1ccc(C)cc1	none (no result: ROMK mod) | ROMK hit retest inactive
O=C(Cn1cnc2ccccc2c1=O)Nc1nc2ccccc2s1	none
COc1ccc(CCNc2c([N+](=O)[O-])c(=O)oc3ccccc23)cc1OC	none (no result: ROMK mod)
CCOC(=O)C1(Cc2ccccc2)CCN(Cc2cn[nH]c2-c2ccccc2)CC1	ROMK mod -2.5 | ROMK hit retest 0.056
Cc1ccc(NC(=O)NNc2cccc(Cl)n2)cc1	none (no result: ROMK mod)
Cc1[nH][nH]c(=O)c1C(c1ccc(O)c([N+](=O)[O-])c1)c1c(C)[nH][nH]c1=O	none (no result: ROMK mod) | ROMK hit retest inactive
COc1cccc(/C=N/n2c(N)nc3ccccc32)c1OC	ROMK mod 6.6, L major viab 59 | ROMK hit retest 0.11
N#CC1=C(N)NC(SCC(=O)c2ccc(Cl)cc2)=C(C#N)C12CCCC2	ROMK mod -2.3 | ROMK hit retest 0.066
Cc1ccc(C(=O)Nc2ccccc2C(=O)NCc2ccco2)cc1S(=O)(=O)N1CCCCC1	L major viab 62 | ROMK hit retest inactive
c1coc(CNc2ncnc3sc4c(c23)CCCCC4)c1	none (no result: ROMK mod) | ROMK hit retest 0.062
c1ccc2c(N3CCCCCC3)nc(-c3ccncc3)nc2c1	ROMK mod -2.8, L major viab 87 | ROMK hit retest inconclusive
COc1ccccc1N1CCN(C(=O)/C=C/c2cccc([N+](=O)[O-])c2)CC1	none (no result: WT yeast gro inh, L major viab)
CC(=O)c1cccc(NC(=O)C(OC(=O)c2ccccc2NS(=O)(=O)c2cccs2)c2ccccc2)c1 (centres undefined)	none
Cc1c(Cl)cccc1NC(=O)CSCC(N)=O	none (no result: ROMK mod)
COC(=O)[C@H](Cc1ccccc1)NC(=O)N(C)Cc1ccccc1	none (no result: WT yeast gro inh, ROMK mod, L major viab)
COc1ccc(-n2cc(CNCCc3nc(C)cc(C)n3)c(-c3ccccc3Cl)n2)cc1	none (no result: Cl transport mod)
CN(Cc1cccc(-n2cccn2)c1)C(=O)CCc1nnc(C2CCCCC2)o1	none
O=C(c1cc2sccc2n1Cc1ccccc1)N1CCc2ccccc21	none (no result: Cl transport mod)
Cc1ccc(SCc2cc(=O)n(C)[nH]2)cc1	none
O=C1NC(=Nc2ccc3ccccc3c2)S/C1=C/c1ccco1	ROMK mod 2.6 | ROMK hit retest inactive
